Experimental data: the supplement of paper PMC3334620
Whole data set: some 33,000 sequences, median “E-score (-0.5 to 0.5)” near -0.054, cut for the highest 2% near 0.35. The sample as a whole holds a higher share of the highest values than the screen did.

target: T1, Stb5 (UniProt P38699); assay: PBM E-score (8-mer binding enrichment) (E-score (-0.5 to 0.5)); higher = stronger / more preferred TF binding; conditions: protein concentration: 200 nM; construct: GST-full length
T1 sequence: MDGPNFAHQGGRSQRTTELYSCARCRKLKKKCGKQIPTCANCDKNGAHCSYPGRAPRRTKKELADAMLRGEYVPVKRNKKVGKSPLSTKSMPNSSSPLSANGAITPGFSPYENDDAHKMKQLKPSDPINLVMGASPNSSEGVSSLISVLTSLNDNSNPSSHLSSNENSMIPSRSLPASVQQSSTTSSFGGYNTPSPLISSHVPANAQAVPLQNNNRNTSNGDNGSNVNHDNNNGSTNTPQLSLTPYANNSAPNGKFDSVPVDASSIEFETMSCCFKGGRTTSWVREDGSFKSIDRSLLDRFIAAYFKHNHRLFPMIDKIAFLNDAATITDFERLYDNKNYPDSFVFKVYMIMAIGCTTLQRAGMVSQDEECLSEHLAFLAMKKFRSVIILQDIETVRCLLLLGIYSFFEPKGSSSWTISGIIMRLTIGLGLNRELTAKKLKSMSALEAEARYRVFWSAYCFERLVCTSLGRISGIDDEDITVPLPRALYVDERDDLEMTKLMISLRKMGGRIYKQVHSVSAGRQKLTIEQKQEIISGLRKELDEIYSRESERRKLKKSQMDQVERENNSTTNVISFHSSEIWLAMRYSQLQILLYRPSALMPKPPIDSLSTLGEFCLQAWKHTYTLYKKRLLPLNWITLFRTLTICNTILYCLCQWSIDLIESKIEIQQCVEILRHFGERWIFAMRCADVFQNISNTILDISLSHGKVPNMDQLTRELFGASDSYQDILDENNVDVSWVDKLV
Protocol: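 Universal 'all 10-mer' protein binding microarrays (Agilent AMADID 015681) probed with GST-tagged S. cerevisiae TFs (full-length or DBD) made by in vitro transcription/translation (PURExpress), about 100-200 nM. Bound TF was detected with fluorescent anti-GST. Each ungapped 8-mer (which stands for itself and its reverse complement) is scored by the PBM enrichment score (E-score), a modified Wilcoxon-Mann-Whitney statistic from -0.5 to +0.5, computed with the Universal PBM Analysis Suite. Scale: above 0.35 generally sequence-specific binding.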

Row | Sequence | PBM E-score
1 | ACGGGGAT | 0.415
2 | AACCGCGG | 0.347
3 | CTGCATCA | -0.327
4 | GGCGGAAA | 0.227
5 | AAGAGTCC | 0.118
6 | ACCGGCAA | 0.241
7 | CACAGCGG | 0.286
8 | ATAGTACC | 0.359
9 | ACGTCCGC | 0.367
10 | ATGAAACG | 0.067
11 | ACAATTCG | -0.00889
12 | ATCGATAA | -0.139
13 | ACTCGGTA | -0.00538
14 | CCGCTACA | 0.262
15 | ATATGTCC | 0.406
16 | CCGAACTA | 0.177
17 | CGGCATGA | 0.367
18 | ACGCTACG | -0.187
19 | CGCAGTTC | 0.00085
20 | ATAGCCGG | 0.373
21 | ACCTCTAT | -0.163
22 | CTCATCGC | -0.0444
23 | CGCTGGGC | 0.106
24 | ACGGTGAT | 0.367
25 | AGCCGCGC | 0.173

Row | Sequence | PBM E-score
26 | GTACTCCA | -0.229
27 | AGGGCATA | -0.0797
28 | AATTCCCA | -0.261
29 | AGTACCGG | 0.367
30 | ACTGCGCG | 0.122
31 | GAACCGGC | 0.213
32 | ATGCCGGA | 0.373
33 | CGAAGGAA | -0.188
34 | AGGCAGTA | -0.205
35 | CGGAGTGC | 0.198
36 | CGCGGTTA | 0.37
37 | AAAGTAAG | -0.119
38 | GGGAATAA | 0.373
39 | AATTCCTA | -0.258
40 | AATGACTC | -0.235
41 | TACCGCGA | 0.324
42 | TGCCTCCA | -0.237
43 | CCATTTAA | -0.073
44 | GACCGACA | 0.341
45 | AGACCCAG | -0.291
46 | ACTCCGGA | 0.355
47 | AAAAAGAA | 0.175
48 | CGTCGGCA | 0.334
49 | ATGAGCTC | -0.262
50 | ATCTGCCA | -0.118

Row | Sequence | PBM E-score
51 | AGCGCCAC | 0.162
52 | ATGGGTGA | -0.12
53 | ACCCGCCG | 0.318
54 | ACCGGTAA | 0.326
55 | AGGGCCGA | 0.354
56 | AATGTGCC | 0.145
57 | ATGATGCA | -0.187
58 | ACACACCT | -0.0405
59 | AAGTCCTC | -0.066
60 | CCCGCCGA | 0.345
61 | CGGTGGCA | 0.299
62 | GAGGTCCC | -0.19
63 | GGCTCTTA | 0.0283
64 | CTGCTAGA | 0.0321
65 | AGCTCGAA | -0.0836
66 | AGGACCAA | -0.115
67 | CAGAGTGG | -0.19
68 | ACCCCGCA | 0.382
69 | ATCCTATA | -0.0861
70 | ATAATACA | 0.0704
71 | ACGGCGAT | 0.362
72 | ACCGCGGT | 0.39
73 | GGGCATGA | -0.083
74 | GCCGCCGA | 0.329
75 | TCCCCGAA | 0.266

Row | Sequence | PBM E-score
76 | CACCGTTA | 0.367
77 | GTAAGCCA | -0.243
78 | CGAGTGTC | -0.0644
79 | CATACTGG | -0.062
80 | ATATCTCC | 0.397
81 | AGCGGCAC | 0.355
82 | AACCCCCC | 0.0126
83 | CGTCGGTA | 0.357
84 | TGGACCCA | -0.218
85 | CACCAACG | 0.0702
86 | TAGCTGCA | -0.191
87 | CGGTCCAA | 0.186
88 | CTCACCGA | 0.248
89 | AGTTCCGG | 0.333
90 | CTGTGTCC | 0.136
91 | AGGCCTCA | -0.264
92 | CGGTGTAG | 0.323
93 | ACACCGGT | 0.421
94 | AAGTGCCA | -0.182
95 | ATCGTATC | -0.175
96 | GAGTTTAC | 0.115
97 | CCCGGGTA | 0.101
98 | ATAAGCCA | -0.107
99 | AAAATGTT | -0.267
100 | TCCACCAA | -0.103

Row | Sequence | PBM E-score
101 | ATGCCGAC | 0.386
102 | GATCTAAC | -0.143
103 | AAGGAGGT | -0.0343
104 | ACGGTTGA | -0.165
105 | ATTAGTCC | 0.248
106 | AATGTAGT | -0.128
107 | GTCCGAAA | 0.259
108 | CCACCGTC | 0.246
109 | ACGGCAAA | 0.235
110 | AAAAGCCC | 0.324
111 | ACCGCCTG | 0.25
112 | AATGTCCA | -0.0901
113 | GACCAATA | 0.0169
114 | GATAGGTA | -0.0734
115 | AAAGCCGT | 0.324
116 | GACGGTGA | 0.325
117 | AAACCCCT | 0.153
118 | ACGCCGGG | 0.306
119 | GCCGCGCC | 0.221
120 | TAGCCCGA | 0.171
121 | GGTGTTAA | 0.447
122 | CCAGAAGC | 0.0499
123 | GTCCGCCA | 0.4
124 | CGGCCCTA | 0.426
125 | ACCGACCG | 0.346

Row | Sequence | PBM E-score
126 | ATCCCGAT | 0.238
127 | AGCGCCTC | -0.0428
128 | CGGTCATC | 0.135
129 | CACTGTAG | -0.25
130 | GCCGCCAC | 0.191
131 | GCTTGGCC | 0.143
132 | ATACCGCG | 0.33
133 | ACCGTCGC | 0.332
134 | ATGGACTC | -0.103
135 | AGTGCCAC | -0.251
136 | ACGGTGAC | 0.297
137 | TGTCTTAA | 0.00631
138 | GGGGTATA | 0.26
139 | CTACGAGA | -0.102
140 | AGGTCCAA | -0.167
141 | ATTGCATA | -0.0781
142 | ATGATGGC | -0.19
143 | CCACCGGG | 0.26
144 | AGGCAATA | -0.0408
145 | CGCCGATC | 0.363
146 | TAGTCGGA | 0.355
147 | CTGCTGGC | -0.124
148 | CGCGGTCC | 0.356
149 | GGGTCATA | -0.00196
150 | GGGCGATA | 0.11

Row | Sequence | PBM E-score
151 | CGCCCCCG | 0.209
152 | CGCCGACC | 0.345
153 | ACCGGGTC | 0.19
154 | GACCCCCC | -0.259
155 | ACCCGTGC | -0.0288
156 | CGTGTTAG | 0.0849
157 | TGTACGAA | -0.0429
158 | AAACAGAC | -0.131
159 | CCGCCGAG | 0.28
160 | GCGACTCA | -0.156
161 | CACCGCTC | 0.402
162 | GATCGGGC | 0.301
163 | CGAGTTAC | -0.104
164 | AGGACTGA | -0.184
165 | ACTCCGCC | 0.384
166 | ATACTCCC | 0.339
167 | AGAGCGGA | 0.312
168 | GAGCTCAA | 0.0147
169 | CGCCGATA | 0.36
170 | CGGCGGAG | 0.347
171 | ACTGCGAC | 0.202
172 | AAGAATAA | 0.0987
